Most compounds without a hit are left out; they make up all but 2.3% or so of the library.
Mcl1-Noxa inh – Mcl-1/Noxa interaction inhibition | Q07820 | TR-FRET Mcl-1/Noxa peptide binding, 2 h | inhibition, % at 21.7 µM | 220,000 tested, 1.5% active;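 active = compounds that cut the protein-peptide binding signal by more than 50% relative to plate controls in a single-dose test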;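 note: His-tagged Mcl-1 with rhodamine Noxa BH3 peptide and terbium anti-His antibody; 0% = Mcl-1 plus Noxa peptide wells and 100% = peptide-only wells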
Mcl-1 Bim block – human Bim-Mcl-1 interaction inhibition | Bead-based flow cytometry, Bim peptide-Mcl-1 binding | inhibition, % at 10 µM | Q07820 | 190,000 tested, 0.1% active; in the data active = inhibition above about 40%;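 note: 0% = no compound tracer wells and 100% = peptide blocker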
GLD-1 TGE inh – GLD-1-TGE RNA interaction inhibition (C. elegans); inhibition, % at 5.96 µM; AID 2280; Q17339; 320,000 tested, 0.44% active; purified GLD-1 + fluorescein TGE RNA, fluorescence polarization;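 active = percent inhibition above a per-plate cutoff, the plate mean of test compounds plus 3 SD, cut at about 30% in these data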;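 note: 0% = DMSO wells with GLD-1 and probe and 100% = wells lacking GLD-1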
Target sequence (Q17339 whole entry, looked up): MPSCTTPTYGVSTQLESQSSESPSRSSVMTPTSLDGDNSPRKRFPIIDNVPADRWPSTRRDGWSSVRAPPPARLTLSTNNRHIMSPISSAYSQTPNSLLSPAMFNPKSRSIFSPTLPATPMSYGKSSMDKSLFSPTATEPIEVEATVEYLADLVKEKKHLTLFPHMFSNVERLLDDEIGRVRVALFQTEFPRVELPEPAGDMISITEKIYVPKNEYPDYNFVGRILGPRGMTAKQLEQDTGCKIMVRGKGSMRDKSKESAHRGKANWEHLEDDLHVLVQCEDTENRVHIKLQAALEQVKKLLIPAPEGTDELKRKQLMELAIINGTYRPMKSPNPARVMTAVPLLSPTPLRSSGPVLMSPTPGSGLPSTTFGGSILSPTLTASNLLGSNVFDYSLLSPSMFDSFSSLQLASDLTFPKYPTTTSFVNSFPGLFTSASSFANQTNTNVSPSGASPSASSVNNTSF
Bcl-xL primary – inhibitors of human Bcl-xL. 320,000 tested, 0.7% active. inhibition, % at 10.9 µM. Q07817. GST-Bcl-xL / FITC-Bim BH3 peptide fluorescence polarization;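 active = inhibition above the mean of all tested compounds plus 3 SD, cutoff set per campaign, cut at about 30% in these data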;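 note: 0% = DMSO wells and 100% = unlabeled Bim-BH3 peptide competitor; inhibitors lower millipolarization by displacing the labeled peptide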
Mcl1-Bid inh – Mcl-1/Bid interaction inhibition. inhibition, % at 21.7 µM. Q07820. 220,000 tested, 0.97% active. TR-FRET Mcl-1/Bid-Dy647 peptide binding, 1536-well;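 active = compounds that cut the binding signal by more than half at the single screening dose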;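 note: His-tagged Mcl-1 with europium anti-His antibody binding Bid BH3 peptide; 0% = Mcl-1 plus peptide wells and 100% = peptide-only wells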
MCL1-BIM inh – inhibitors of human MCL1 binding to BIM-BH3 peptide; Q07820; GST-MCL1 / FITC-Bim-BH3 fluorescence polarization; inhibition, % at 10.9 µM; AID 2057; 320,000 tested, 0.68% active;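 active = inhibition above the mean inhibition of all tested compounds plus 3 SD, set per campaign, cut at about 40% in these data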;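 note: 0% = DMSO wells and 100% = unlabeled Bim-BH3 peptide control; higher means more loss of mP so more displacement of Bim peptide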
The depositor's hits bear a star; / = no result given.

SMILES	Mcl1-Noxa inh	Mcl-1 Bim block	GLD-1 TGE inh	Bcl-xL primary	Mcl1-Bid inh	MCL1-BIM inh
CCc1ccc(NC(=O)Cn2nc(C(F)(F)F)c3c2CCC3)cc1	11	-3	6	1	54*	2
CCCOc1ccc(/C=C2\SC(N)=NC2=O)cc1OC	/	/	-12	3	/	0
Cc1cccc(NC(=O)c2cccc3c2-c2ccccc2C3=O)n1	-5	0	4	67*	21	-1
CCN(CC(=O)NCc1cccs1)C(=O)c1ccc(NS(=O)(=O)c2ccc(C(C)=O)cc2)cc1	/	/	4	0	/	5
COC(=O)C1CN(C(=O)COc2ccc(Cl)cc2C)c2ccccc2O1 (stereo unspecified)	/	/	0	6	/	1
CCOC(=O)c1ccc(NS(=O)(=O)N2CCCCCC2)cc1	14	0	2	1	78*	3
O=[N+]([O-])c1ccc(-c2cn(-c3ccc(Cl)cc3)c(=S)[nH]2)cc1	90*	13	-1	3	68*	-3
COc1ccc(C(=O)/C=C/Nc2cccc(O)c2)cc1	6	5	-2	46*	-31	48*
COC(=O)c1ccc(COc2ccc(/C=N/Nc3cccc(C(=O)O)c3)cc2)cc1	37	/	-2	10	-16	8
Cc1cccc(Cn2c(C)nc3c(N)c(C)c(C)cc32)c1	-12	0	-1	6	91*	7
COc1ccc(OCCOC(=O)Nc2ccccc2)cc1	0	0	-2	3	1	6
CC(C)c1ccc(C(C(=O)NC2CCCCC2)N(C(=O)c2csnn2)C2CC2)cc1 (stereo unspecified)	/	/	-1	6	/	10
CCCNC(=O)CCCCn1c(=S)[nH]c2c([nH]c3ccc(OC)cc32)c1=O	11	-4	-1	-3	-30	5
CCCCN(C(=O)c1cc(S(=O)(=O)N2CCCCCC2)ccc1OC)c1c(N)n(CCC)c(=O)[nH]c1=O	/	/	1	2	/	-6
COc1cc(C(=O)Oc2cccc(C)c2)cc(OC)c1OC	-9	-5	1	2	-15	1
O=C(CSc1nc2cc(Cl)c(Cl)cc2[nH]1)c1ccc2c(c1)OCO2	57*	/	12	-13	16	-12
CCN(C(=O)COC(=O)c1cc(-c2ccc(C)o2)nc2ccccc12)C1CCS(=O)(=O)C1 (stereo unspecified)	68*	-1	5	23	21	33
COc1cc(OC)c(-c2nn3c(-c4ccco4)nnc3s2)cc1OC	64*	4	/	/	-8	/
CN1CCc2c(sc3c2C(=O)NC(/C=C\c2ccccc2)N3)C1 (stereo unspecified)	12	/	4	16	-34	11
NC(=O)CC(NC(=O)c1ccc(Br)cc1)c1ccc(NC2CCCCCC2)c([N+](=O)[O-])c1 (stereo unspecified)	/	/	1	1	/	-2
CC1C2(C)OC(=N)C(C#N)(C(C)O2)C1(C#N)C#N (stereo unspecified)	19	/	25	52*	-51	48*
CCOC(=O)Cc1csc(NC(=O)c2sc3nc4ccc(CC)cc4cc3c2N)n1	89*	5	13	21	91*	11
CC(NC(=O)CSc1nc(C2CC2)n(-c2ccccc2)n1)c1ccco1 (stereo unspecified)	/	/	-3	-4	/	-6
NC(=O)c1ccsc1NC(=O)CSc1ccccc1F	-1	-1	2	8	-12	12
CC(=O)Nc1sc(N/N=C\c2ccccc2Cl)nc1-c1cccs1	61*	-2	6	9	7	9
SMILES	Mcl1-Noxa inh	Mcl-1 Bim block	GLD-1 TGE inh	Bcl-xL primary	Mcl1-Bid inh	MCL1-BIM inh
O=C(/C=C/c1ccc([N+](=O)[O-])cc1)c1ccco1	/	/	2	0	/	1
O=C1NN(c2ccccc2)C(=O)/C1=C\c1ccc(-c2cc([N+](=O)[O-])ccc2O)o1	87*	0	/	/	-83	/
CCOC(=O)/C=C1/N(C)c2ccccc2C1(C)C	1	/	-3	-1	-71	-2
CSc1nc(SCC(=O)O)c2sc3nc(-c4ccccc4)c4c(c3c2n1)CCC4	-77	/	/	/	90*	/
COc1ccc(OC)c(CN2CCC(C(=O)N3CCOCC3)CC2)c1	13	0	4	4	53*	4
COc1ccc(OC)c(NC(=O)CSc2nc(=O)n(CCN3CCOCC3)c3c2CCCC3)c1	/	/	1	-1	/	-6
CC1=N/C(=C/c2ccco2)C(=O)O1	27	-2	/	/	-96	/
CCOC(=O)C1=C(C)N(c2ccc(C)cc2)C(=O)/C1=C\c1cccs1	52*	0	2	6	-45	0
CC1CC(C)CN(CCOc2ccccc2-c2ccccc2)C1 (stereo unspecified)	31	-3	10	-2	57*	4
COc1ccc(Cl)cc1NC(=O)CN(C)C(=O)CCc1nc2ccccc2c(=O)[nH]1	/	/	7	1	/	1
COc1ccc(NS(=O)(=O)c2cccc(C(=O)O)c2)cc1	24	-3	6	12	-24	13
N#Cc1cc(C(=O)c2ccccc2O)cn(-c2nccs2)c1=O	24	4	54*	32*	-88	15
NC1=NC(=O)/C(=C/c2cn(CCC(=O)O)nc2-c2ccc(Cl)cc2)S1	72*	-6	-14	1	43	-5
C#CCOCCOCCOCCNc1nc(N2CCN(C(=O)[C@H]([C@@H](C)CC)n3cc([C@@H](N)CO)nn3)CC2)nc(N2CCN(C(=O)[C@H]([C@@H](C)CC)n3cc([C@@H](N)CO)nn3)CC2)n1	11	/	/	/	-38	/
OCCNc1c2ccccc2nc2c(F)c(F)c(F)c(F)c12	11	-5	16	30*	-6	32
O=c1oc2ccccc2n1CCn1c2ccccc2c2nc3ccccc3nc21	-34	12	-3	3	90*	-5
Fc1ccccc1-c1nc2ccccc2[nH]1	-13	-2	3	-1	-33	7
Cc1cc(=O)oc2cc(OCC(=O)Nc3ccc4[nH]c(=O)[nH]c4c3)ccc12	/	/	-2	4	/	9
O=C(C=C1SCCS1)/C=C/c1ccco1	42	-3	3	14	-42	37
O=C(COc1ccc2ccccc2c1Br)NC(=S)Nc1cccc(CO)c1	5	-4	4	-2	52*	0
CCCCOc1cccc(/C=C(\C#N)C(=O)NC2CC2)c1	/	/	6	1	/	-10
O=C(NCC1COCCO1)c1cc(COc2ccc(F)cc2F)on1 (stereo unspecified)	/	/	0	-3	/	1
